PostGolgi yeast = phenotypic screen on post-Golgi transport, primary screen; post-Golgi transport phenotypic cell assay; inhibition, % at 10 µM; 0.9% of 98,000 active;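 further: yeast cells grown in 1536-well plates; yeast grown about 18 h at 30C before absorbance read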
CYP2C9 inhib = blockers of cytochrome P450 2C9 activity – biochemical, luminescence, ADME assay, primary screen; 20% of 96,000 active; inhibition, % at 5 µM; P11712; CYP2C9 Supersomes, luciferin-H conversion;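 active means blocking of liver enzyme CYP2C9 beyond about 50% at 5 µM, limit read from the data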
Target sequence (P11712 whole entry, looked up): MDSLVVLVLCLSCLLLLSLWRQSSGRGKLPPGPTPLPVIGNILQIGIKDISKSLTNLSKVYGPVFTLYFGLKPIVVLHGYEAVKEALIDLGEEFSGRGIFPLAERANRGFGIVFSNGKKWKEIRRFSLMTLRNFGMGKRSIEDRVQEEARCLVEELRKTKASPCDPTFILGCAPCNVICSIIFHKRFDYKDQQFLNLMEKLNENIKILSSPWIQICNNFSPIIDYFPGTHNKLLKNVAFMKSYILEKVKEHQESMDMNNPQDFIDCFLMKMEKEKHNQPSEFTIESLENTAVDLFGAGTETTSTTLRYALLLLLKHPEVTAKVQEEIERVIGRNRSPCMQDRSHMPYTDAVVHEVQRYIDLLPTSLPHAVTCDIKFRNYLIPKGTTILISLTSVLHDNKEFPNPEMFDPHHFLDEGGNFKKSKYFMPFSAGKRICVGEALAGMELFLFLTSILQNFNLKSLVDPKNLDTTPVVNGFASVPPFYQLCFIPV
CYP2C19 act = human CYP2C19 activators, primary screen, biochemical, luminescence; recombinant CYP2C19, luciferin-H EGE luminescence; active compounds read high; 0 = fully inhibited enzyme, 1 = untreated enzyme; 96,000 tested, under 10 active; activation factor at 5 µM;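 active means activation factor of at least 2 at 5 µM in the primary screen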;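 further: 0 = wells with 2.5 mM tranylcypromine and 1 = vehicle-only wells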
CYP2C19 inhib = blockers of cytochrome P450 2C19 activity – biochemical, luminescence, ADME assay, primary screen | 21% of 96,000 active | AID 778, 2007 | inhibition, % at 5 µM | P33261 | CYP2C19 Supersomes, luciferin-H EGE luminescence, 30 min;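 active means CYP2C19 inhibition above a set limit at 5 µM in the primary screen, cut at about 50% in these data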;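 further: plate controls were negative control wells for no effect and 2.5 mM tranylcypromine positive control for full effect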
CYP2C9 act = human CYP2C9 activators, primary screen, biochemical, luminescence; activation factor at 5 µM; Cytochrome P450 2C9 (Homo sapiens), P11712; recombinant CYP2C9, luciferin-H conversion; active compounds read high; factor 1 = untreated enzyme, 0 = blocked; 1.4% of 96,000 active;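 active means activation factor of 2 or more for CYP2C9 at a 5 µM dose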;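 further: 0 = sulfaphenazole-blocked wells and 1 = vehicle-only wells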
PostGolgi ctrl = growth inhibition of yeast control strain, primary screen, counter-screen for post-Golgi transport modulator project; 5% of 98,000 active; efflux-deficient yeast background strain, growth absorbance A615, 16 h; AID 738, 2007; inhibition, % at 10 µM
An asterisk follows results filed as active; nt = not tested or not shown. The list is a sample of the results. Unless noted, no stated cut-off is given here; in the data, active means inhibition above about 30%; inactive means the rest.

SMILES	PostGolgi yeast	CYP2C9 inhib	CYP2C19 act	CYP2C19 inhib	CYP2C9 act	PostGolgi ctrl
CC(C)C(NS(=O)(=O)c1cccs1)C(=O)N(C)Cc1ccccc1 (centres undefined)	3	96*	0	96*	0	9
c1cc(-c2nnc3n2CCC3)[nH]n1	-2	-12	0.9	13	1.1	-7
O=C(NCc1cccnc1)c1cccc(NC(=O)c2ccco2)c1	0	nt	nt	nt	nt	-3
O=C(Cn1nc(-c2ccccc2)c2ccccc2c1=O)Nc1ccc2c(c1)nc1n2CCOC1	-7	44	0.9	6	0.6	-1
CSc1cc(C)n(-c2ccccc2)c(=S)c1C(C)=O	0	-2	0.9	14	1	-8
CC1=CC(=C2C(=O)c3ccccc3C2=O)C=C(C)N1Cc1ccco1	6	68*	0.5	51*	0.3	37*
COc1ccc(C2(O)CCN(Cc3nnnn3Cc3ccc(C)cc3)CC2)cc1	9	63*	0.5	51*	0.4	11
CCc1c(C)nc2ncnn2c1N1CCC(C(=O)Nc2ccccc2)CC1	-3	66*	0.1	95*	0.3	2
CCOC(=O)C1=C(CSc2nc(CC)c(C)cc2C#N)OC(N)=C(C#N)C1c1ccccc1 (centres undefined)	-6	68*	0.5	49	0.3	2
CCOC(=O)c1[nH]c(C)c(C(=O)O)c1C	-2	-17	1.1	-10	1.2	-6
CC(=O)c1ccc(OCCCC(=O)OCC(=O)N2CCN(c3ccccc3)CC2)cc1	-1	16	0.9	14	0.8	-1
CNS(=O)(=O)c1cccc(C(=O)OCC(=O)Nc2ccccc2OC(F)F)c1	4	-82	0.9	10	1.8	-4
Cc1nc2oc3c(NCC4CCCO4)ncnc3c2c2c1COC(C)(C)C2 (centres undefined)	5	-11	0.9	7	1.1	12
CCOc1ccccc1N(CC(=O)Nc1cccnc1)S(C)(=O)=O	19	16	0.8	15	0.8	-2
CCOC(=O)C1=C(Cn2cnc3ccccc32)NC(=O)NC1c1ccc(OC)cc1 (centres undefined)	-2	67*	0.5	54*	0.3	-14
COc1ccc(-n2cnc3cc(NCc4cccs4)ccc32)cc1	8	33	0.5	46	0.7	13
CCCCCNC(=O)CN(c1ccc2c(c1)OCO2)S(C)(=O)=O	-8	10	0.5	46	0.9	-2
Cc1ccc(C)c(NS(=O)(=O)c2cc(C(=O)N3CCc4ccccc4C3)ccc2Cl)c1	104*	59*	0.6	36	0.4	71*
CCOC(=O)NCCc1c(C)nc2c(c(C)nn2C(C)(C)C)c1C	-2	34	0.8	24	0.7	12
Cc1ccc(C(=O)Nc2ccc(S(=O)(=O)NCc3ccco3)cc2)cc1	-6	26	0.8	22	0.7	-1
COc1ccc(-c2cnc(N)nc2-c2ccc(OC)cc2O)cc1	-6	19	0.7	28	0.8	28
CCCC(C)C(=O)Nc1ccc(C(N)=O)cc1 (centres undefined)	4	-20	1.1	-14	1.2	-2
COC(=O)c1ccccc1NC(=O)c1ccc(Cn2cc(Cl)cn2)o1	-6	-33	0.5	50*	1.3	10
O=C(NCCc1ccccc1)c1ccncc1	-5	38	0.2	78*	0.6	1
Cc1cc(-c2ccccc2)n2nc(C)c(C#N)c2n1	12	5	0.8	22	1	4
CCc1nnc2sc(-c3ccc(NC(=O)c4ccc5c(c4)OCCO5)cc3)nn12	-2	31	0.8	16	0.7	-2
O=C(/C=C/c1ccc(O)cc1)c1ccc(NC2=C(N3CCCCC3)C(=O)c3ccccc3C2=O)cc1	6	49	0.3	69*	0.5	10
Cc1ccnc2nc(C(=O)N3CCN(S(=O)(=O)c4ccccc4)CC3)nn12	-10	-19	1.1	-6	1.2	20
CCOc1ccc(Cc2nc(-c3nonc3N)no2)cc1OCC	-5	7	0.5	50*	0.9	6
